Assay results reported in PubChem BioAssay AID540275 (National Center for Advancing Translational Sciences (NCATS), 2011).
In all, about 320,000 compounds went through this assay and about 620 (0.19%) were called active. Another 6% or so got no clear call; they are omitted. Cut-off read from the data, not from the text of the source: active = activation above about 80%; inconclusive = between about 30% and that limit; inactive = weaker than that. Many of the other results were omitted from the sample, so actives are more common in it than they were.

These compounds were tested against Transient receptor potential cation channel subfamily V member 1 (Homo sapiens) (UniProt Q8NER1) (assay: HTS Assay for Compounds that Act as Agonists of the Vanilloid Receptor 1). Settings: TRPV1-expressing cells, Fluo-8 calcium influx, agonist mode; at 8.33 µM; hits give high values.
Transient receptor potential cation channel subfamily V member 1 (Homo sapiens), sequence (Q8NER1 whole entry, looked up): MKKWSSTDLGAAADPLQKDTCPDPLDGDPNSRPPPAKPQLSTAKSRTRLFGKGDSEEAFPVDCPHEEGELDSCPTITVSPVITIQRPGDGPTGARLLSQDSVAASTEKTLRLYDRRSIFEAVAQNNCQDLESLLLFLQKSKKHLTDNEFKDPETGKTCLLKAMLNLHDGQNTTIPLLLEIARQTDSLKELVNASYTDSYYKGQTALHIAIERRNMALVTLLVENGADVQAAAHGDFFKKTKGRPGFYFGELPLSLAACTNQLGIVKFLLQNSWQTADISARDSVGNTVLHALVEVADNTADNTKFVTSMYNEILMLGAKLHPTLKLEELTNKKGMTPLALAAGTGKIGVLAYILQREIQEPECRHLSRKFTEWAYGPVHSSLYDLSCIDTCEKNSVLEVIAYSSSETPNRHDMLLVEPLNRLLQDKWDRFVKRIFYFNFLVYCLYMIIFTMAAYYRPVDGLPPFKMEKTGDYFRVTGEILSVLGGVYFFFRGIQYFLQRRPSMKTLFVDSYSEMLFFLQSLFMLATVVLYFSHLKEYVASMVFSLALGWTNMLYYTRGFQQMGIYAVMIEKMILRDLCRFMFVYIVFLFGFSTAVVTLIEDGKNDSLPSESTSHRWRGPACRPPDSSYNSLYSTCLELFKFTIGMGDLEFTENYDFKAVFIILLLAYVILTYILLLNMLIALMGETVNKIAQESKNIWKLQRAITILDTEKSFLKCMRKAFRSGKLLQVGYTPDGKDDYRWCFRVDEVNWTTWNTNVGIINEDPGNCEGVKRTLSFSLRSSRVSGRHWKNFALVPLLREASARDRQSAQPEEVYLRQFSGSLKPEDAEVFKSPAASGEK
Description: The transient receptor potential ion channel, family V, number 1, (TRPV1) is one of the most important molecular transducers of painful stimuli and a potential target for analgesic drug development. Although recent clinical trials with orthosteric antagonists have not produced a successful drug because of a hyperthermia side effect and their tendency to block thermal noxious pain, this ion channel is undeniably well placed in the pain pathway, and the idea of blocking pain signals before they enter the CNS is an excellent concept and of proven efficacy when TRPV1 agonists are used. We propose a new approach involving allosteric modulation to impose an activity-dependent constraint within the context of inflammation and tissue damage that would alter the responsiveness of the channel in a way that an orthosteric vanilloid antagonist cannot achieve. We believe that the allosteric modulator approach has not been explored for this target. The main goal of this proposal is to identify additional, new, potent allosteric modulators of TRPV1 that can be used to investigate TRPV1 function. Our recent report provides evidence of proof of concept, but the compounds are just at the edge of utility in terms of potency. […] The question of whether they can be used as analgesic agents is complex, but if suitable compounds are identified then testing for analgesic properties will be conducted. NIH Chemical Genomics Center [NCGC] NIH Molecular Libraries Probe Centers Network [MLPCN] MLPCN Grant: MH089480-1A1 Assay Submitter (PI): Michael Iadarola, National Institute of Dental and Cranofacial Research
Upon TRPV1 activation in TRPV1 cells, the channel opens and extracellular cations flow through the channel into the cytosol. A calcium binding dye (Fluo-8) becomes fluorescent when bound to calcium. This dye is pre-loaded into cells and is used as a marker for calcium influx. The amount of accumulated calcium is precisely quantified using the FDSS kinetic reader and the calcium dye. For the HTS assay, freshly prepared cells are plated at a density of 2000/well in 3 ul medium in 1536-well plates and cultured overnight at 35.5C. Cells will be loaded with 1 ul of the homogeneous calcium dye (ABD Bioquest) at room temperature for 40 to 90 minutes. Plates will be loaded into the FDSS kinetic reader and a 1 sec / cycle for 10 second baseline signal will be measured. Compound library will then be added with a pintool at 23 nl and measured kinetically for 3 minutes. This portion of the read is considered the agonist portion of the screen. Following the 3 minutes of incubation, an on board pipettor will deliver 1 ul of capsaicin for a final concentration equal to the EC20. Signal will be measured kinetically for an additional 2 minutes. This portion of the read is considered the allosteric enhancer portion of the screen. The FDSS reader has a standard filter set capable of measuring calcium bound Fluo-8 (ex=480 and em=520 nm).
Note: 0% is about no effect.

activation, inactive:
CCc1noc(C)c1C(=O)Nc1nc2ccc(OC)cc2s1 8.32%
COc1ccc(NC(=O)CC2SC(N3CCCCC3)=NC2=O)cc1OC (stereo not drawn) 1.55%
O=C(Nc1cc(-c2ccccc2)nn1-c1ccccc1F)c1ccc([N+](=O)[O-])cc1 -1.91%
CCC1CCC2(CC1)NC(=O)N(CC(=O)Nc1ccc(OC)cc1)C2=O (stereo not drawn) 9.09%
CCOc1ccc(NC(=O)COC(=O)C2CCC(=O)N2)c([N+](=O)[O-])c1 (stereo not drawn) 2.66%
CN(C(=O)CSc1nnc(-c2ccc3c(c2)OCO3)o1)C1CCS(=O)(=O)C1 (stereo not drawn) 1.32%
O=S(=O)(Nc1ccc2nc(N3CCOCC3)sc2c1)c1ccccc1 -3.63%
CN1CCN(c2ccc(NC(=O)c3cc(Cl)c4c(c3)OCCO4)cc2)CC1 -4.8%
COc1ccccc1-c1sc2ccccc2c1-c1ccc(Br)nc1 1.98%
COc1ccc(CNC(=O)COc2ccccc2C(=O)c2cnn(-c3ccccc3)c2)cc1OC 11.4%
CCCN(CC(=O)Nc1ccccc1C)C(=O)c1ccc2[nH]c3c(c2c1)CC(C)CC3 (stereo not drawn) 3.39%
O=C(CSC(=S)N1CCOCC1)c1cc(Br)cc(Br)c1O -0.207%
COc1ccc(CCC(=O)N2CCN(S(=O)(=O)c3ccc(OC)cc3)CC2)cc1 16.4%
CN(C)CCOc1ccc(Cl)cc1C(C)(C)C 10.6%
O=C1NCC(=O)N(Cc2ccccc2)/C1=C/c1ccccc1 6.12%
Cc1cc(C(=O)COc2ccc(Br)cc2F)c(C)n1C1CC1 20.7%
O=C(c1ccc(Cl)c(S(=O)(=O)N2CCCCCC2)c1)N1CCN(c2ccc(O)cc2)CC1 13.5%
COc1cc(C(=O)NCC(c2ccco2)N2CCCC2)ccc1OCc1ccccc1 (stereo not drawn) 3.05%
O=C1NCCn2nc3ccccc3c21 -1.33%
COc1ccccc1Nc1nnc(SC(C)C(=O)NC2CC2)s1 (stereo not drawn) 0.405%
CN(C(=O)CSc1nnc(-c2ccc(C(C)(C)C)cc2)n1C)C1CCS(=O)(=O)C1 (stereo not drawn) 1.75%
O=C(CCc1ccccc1Cl)Nc1ccc(S(=O)(=O)Nc2nccs2)cc1 -1.57%
COc1ccc(C2=NN(C(=O)CSc3nnnn3C)C(c3ccco3)C2)cc1 (stereo not drawn) -0.899%
O=C(CN1CCc2ccccc2C1)Nc1cccc(S(=O)(=O)N2CCOCC2)c1 13.1%
N#Cc1nc(-c2cccc3ccccc23)oc1N -1.65%
CC(OC(=O)Cc1ccc(F)cc1)C(=O)N1CCc2ccccc21 (stereo not drawn) 16.3%
CC1Cc2ccccc2N1S(=O)(=O)c1cccc(C(=O)NCC(c2ccco2)N2CCCC2)c1 (stereo not drawn) 0.253%
C=C(C)CNc1cc(S(=O)(=O)N2CCOCC2)ccc1Oc1ccccc1 -6.07%
CCCn1c(N)c(N(CCOC)C(=O)C2CCCC2)c(=O)[nH]c1=O 1.46%
O=C(C1CC(=O)N(C2CCCC2)C1)N1CCN(c2cccc(C(F)(F)F)c2)CC1 (stereo not drawn) 9.27%
C/C(=N\NC(=S)Nc1ccc(C)cc1)c1cc2ccccc2o1 4.04%
CCOC(=O)c1ccc(NC(=O)c2cccnc2)cc1 -0.797%
COc1cc2ccccc2cc1C(=O)N1CCOCC1 -0.849%
Nc1cc(N)nc(SCC(=O)Nc2cccc(S(=O)(=O)N3CCCCC3)c2)n1 1.32%
Cc1ccc(NC(=O)CCCNC(=O)c2ccc(Cl)cc2)cc1S(=O)(=O)N1CCCCC1 6.66%
CC(C)c1ccc(S(=O)(=O)N2CCN(C(C)C(=O)NC3CCCC3)CC2)cc1 (stereo not drawn) 10.1%
COc1ccc(CCn2c(=N)c(C(=O)NCC3CCCO3)cc3c(=O)n4cccc(C)c4nc32)cc1OC (stereo not drawn) 4.61%
CC(C)(C)C(=O)CSc1ccc(S(=O)(=O)N2CCCC2)cn1 0.185%
COc1ccccc1C(CNC(=O)c1cccc(S(=O)(=O)Nc2ccc(F)cc2)c1)N(C)C (stereo not drawn) 1.81%
O=C(NCc1ccccc1CN1CCCC1)c1cccc(S(=O)(=O)Nc2ccc(F)cc2)c1 2.73%
Cc1ccc(C(CC(=O)O)NC(=O)c2ccc(S(=O)(=O)N3CCCC3)cc2)cc1 (stereo not drawn) -0.421%
CCN(CC)S(=O)(=O)c1ccc(OC)c(NC(=O)CCc2c(C)noc2C)c1 -1.51%
COc1cccc(C(=O)Nc2nc3ccc(S(C)(=O)=O)cc3s2)c1 -1.41%
Cc1c(/C=N\NC(=O)c2cc3ccccc3o2)c2ccccc2n1C -1.62%
O=C(CNS(=O)(=O)c1ccc2c(c1)OCCCO2)N1CCN(c2ccc(F)cc2)CC1 -2.51%
O=C(NCCc1ccc(F)cc1)c1ccc(S(=O)(=O)N2CCCCC2)cc1 28.8%
CC(C)N(Cc1nnc(-c2ccccc2Br)o1)C(=O)c1cc(Cl)nc2ccccc12 9.24%
O=S(=O)(Nc1cccc2cccnc12)c1cccc2cccnc12 3.75%
Cc1ccc(S(=O)(=O)N(C)C)cc1NC(=O)CN1c2cccc3cccc(c23)S1(=O)=O -5.6%
COc1ccccc1Nc1cc(C(=O)NCCCN(C)C2CCCCC2)c2ccccc2n1 5.29%
Cc1cc(C(=O)COc2ccccc2Cl)c(C)n1C1CC1 26.9%
CC(NC(=O)COC(=O)c1cc(=O)[nH]c2ccccc12)c1ccccc1 (stereo not drawn) 3.95%
CCOC(=O)c1ccccc1NC(=O)COC(=O)C(Cc1c[nH]c2ccccc12)NC(C)=O (stereo not drawn) 17.5%
CCOC(=O)[C@@H]1[C@H]2COc3cc(OC)ccc3[C@@H]2N2C(=O)N(c3cccc(C)c3)C(=O)[C@@]12C 2.6%
CC(C)N(C(=O)CN1CCN(S(=O)(=O)c2ccc(Br)s2)CC1)C(C)C 17.4%
COc1ccc(S(=O)(=O)N2CCOCC2)cc1NC(=O)c1ccc(OCC(C)C)c(OC)c1 3.95%
Cc1cccc(C)c1NC(=O)COC(=O)c1c(C)nn(-c2ccccc2)c1C 0.597%
CC(C)n1ncc2c(C(=O)NCc3ccccc3CN(C)C)cc(C3CC3)nc21 1.42%
O=C(CSc1nnc(CN2CCCC2)n1-c1ccc(F)cc1)c1ccc2c(c1)OCO2 4.88%
COc1ccc(S(=O)(=O)N2CCOCC2)cc1NC(=O)CSc1cc(C)ccc1C 18.3%
Cc1nonc1C1CCCN1C(=O)c1cc(COc2cccc(C(F)(F)F)c2)on1 (stereo not drawn) 2.83%
CCOC(=O)CSc1nc(N2CCOCC2)c2c(c1C#N)CC(C(C)C)OC2 (stereo not drawn) 17.3%
O=C(/C=C/c1ccc(Cl)c([N+](=O)[O-])c1)c1cccnc1 -3.27%
Cc1cccc(C(=O)Nc2ccc(CC(=O)O)cc2)c1 1.02%
CC(C)c1nc(N2CCOCC2)c(C#N)c2c1COC(C)(C)C2 13.5%
CN(C)c1ccc(/C=C/C(=O)c2ccc(C(C)(C)C)cc2)cc1[N+](=O)[O-] -0.491%
CC(=O)c1ccc(-c2ccc(Cn3c(C)nc4cc(N)c(C)nc43)cc2)cc1 4.86%
CCOc1cc(NC(=O)Nc2ccccc2)c(OCC)cc1NC(=O)CC 3.84%
COC(=O)c1ccc(CSc2ccc(S(=O)(=O)N3CCCCC3)cn2)cc1 6.26%
O=C(CSc1ccccc1)Nc1cccc(S(=O)(=O)N2CCCCC2)c1 21.4%
O=C(COc1ccccc1Cl)N1N=C(c2cccs2)CC1c1ccco1 (stereo not drawn) 17.2%
Cc1ccc(S(=O)(=O)NCCC(c2ccccc2)c2ccccc2)cc1C(=O)O -2.84%
CC(C)CCN1CCC(C)(NC(=O)c2ccccc2)C1=O (stereo not drawn) -3.6%
O=C(NC1Cc2ccccc2C1)c1cc(COc2cccc(C(F)(F)F)c2)on1 3.63%
COc1cc(C(=O)OCC(=O)NC23CC4CC(CC(C4)C2)C3)cc(OC)c1OC 21.9%

activation, active:
COc1ccc(CSc2nc(N3CCOCC3)c3c(c2C#N)CC(C)(C)OC3)cc1 80.5%
CN(C)c1ccc(/C=C2\NC(=S)N(Cc3ccccc3)C2=O)cc1 82.1%
O=C(c1cc(COc2cccc(C(F)(F)F)c2)on1)N1CCSCC1 81.1%
Cc1cc2nc3c(=O)n(Cc4ccccc4)c(=O)[nH]c3nc2cc1N 90.7%
Cc1ccc(NC(=O)c2cc3ccccc3o2)cc1 102%
CCOc1ccc(CCNC(=O)Nc2ccccc2)cc1OCC 91.3%
CCC(C)(C)c1ccc(OCC(=O)N(C)C)c(C(C)(C)CC)c1 81.1%
CCN(CC)c1ccc(NC(=O)c2ccc(Cl)nc2)cc1 82%
CCOC(=O)[C@H]1[C@H]2COc3ccc(OC)cc3[C@@H]2N2C(=O)c3ccc(F)cc3NC(=O)[C@@]12C 88.1%
O=C(/C=C/c1ccc(Cl)c([N+](=O)[O-])c1)c1ccc(O)cc1 83.8%
Cc1ncoc1C(=O)NCCC(c1ccccc1)c1ccccc1 98.7%
COc1cccc2cc(C(C)N(CCCN3CCOCC3)C(=O)Nc3ccc(Cl)cc3)oc12 (stereo not drawn) 85.6%
O=C(Nc1ccc(F)cc1)c1cc2c(s1)CCCC2 87.7%
